High-throughput results (PubChem BioAssay)
M1 antag = M1 muscarinic receptor (rat) antagonism. P08482. CHO-M1 cells, Fluo-4 calcium, ACh EC80 antagonist mode; stronger effect = lower value. B-score at 10 µM. hit rate 3.4% among 64,000. AID 628;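 active = calcium fluorescence response, raw or row-and-column corrected B-score, differing from the plate sample mean either way at a set confidence level, mostly lower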
FXIa mix inh = factor XIa (human) inhibition, mixture screen; purified FXIa, fluorogenic substrate, pooled mixtures; inhibition, % at 5 µM; hit rate 0.19% among 62,000; AID 680;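 also: each value is inhibition by a whole ten-compound pool holding the compound; 0% = enzyme with no mixture and 100% = wells lacking enzyme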
FXIIa inh mix = factor XIIa (human) inhibition, mixture screen; hit rate 0.2% among 62,000; AID 684; purified FXIIa, fluorogenic substrate, pooled mixtures; inhibition, % at 5 µM; P00748;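 also: 0% = enzyme without compound and 100% = no enzyme blank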
DAT uptake mod = human DAT dopamine uptake with cocaine, either direction; AID 449768; B-score at 10 µM; hit rate 1.3% among 110,000; Q01959; LLC-PK1 hDAT cells, [14C]-dopamine uptake with cocaine IC80; actives deviate in either direction;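 active = Z score or B-score, a plate-position-corrected score, falls beyond the plate's 99.7% confidence bounds, in either direction; inactive = both scores lie inside the 99.7% bounds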;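 also: scored against the spread of the other compound wells on the same plate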
D1 mod = allosteric modulators of human D1 dopamine receptor. hit rate 5.9% among 58,000. B-score at 10 µM. P21728. HEK293 D1, CRE-luciferase, dopamine EC30 potentiation; actives deviate in either direction;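 active = luminescence count or its row- and column-corrected plate score outside the 99.7% band of the plate's sample wells, on either side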
Target sequence (P21728 whole entry, looked up): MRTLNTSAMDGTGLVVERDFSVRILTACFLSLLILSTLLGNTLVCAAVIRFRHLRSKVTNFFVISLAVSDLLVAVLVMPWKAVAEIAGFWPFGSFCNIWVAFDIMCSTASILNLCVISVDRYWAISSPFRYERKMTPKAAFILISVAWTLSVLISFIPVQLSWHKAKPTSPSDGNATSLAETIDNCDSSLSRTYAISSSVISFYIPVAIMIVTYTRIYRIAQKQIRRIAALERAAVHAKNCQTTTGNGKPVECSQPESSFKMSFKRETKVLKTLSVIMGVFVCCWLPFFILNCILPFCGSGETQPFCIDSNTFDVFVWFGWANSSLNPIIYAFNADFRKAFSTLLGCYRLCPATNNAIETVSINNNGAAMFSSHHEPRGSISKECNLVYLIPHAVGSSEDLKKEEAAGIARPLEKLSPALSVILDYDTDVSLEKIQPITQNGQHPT
M1 ag = M1 muscarinic receptor agonism; B-score at 10 µM; hit rate 3% among 64,000; CHO-M1 cells, Fluo-4 calcium fluorescence, agonist mode; stronger effect = higher value;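 active = fluorescence rise, raw or as B-score row- and column-corrected plate score, outside the 99.7% band of its plate's samples, either direction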
M1 antag conf = confirmation of rat M1 muscarinic receptor antagonists | calcium response (max-min fluorescence) at 10 µM | shares compounds with M1 antag | CHO-M1 cells, Fluo-4 calcium, ACh EC80 antagonism; stronger effect = lower value | hit rate 43% among 1,700 | AID 677;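 active = calcium response below the same-plate mean of wells given acetylcholine alone at its 80%-effect dose, minus 3 SD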;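 also: raw fluorescence intensity difference in arbitrary instrument units and not normalized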
mGluR4 antag = selectivity test for M1 antagonists: human mGluR4 receptor; shares compounds with M1 antag; CHO-mGluR4 calcium flux, Fluo-4 fluorescence, glutamate EC80; stronger effect = lower value; fluorescence response (max-min) at 10 µM; hit rate 0.9% among 1,700;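 active = fluorescence response below the plate's average for near-maximal glutamate wells, less 3 SD of those wells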;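 also: raw unnormalized fluorescence span taken in the window right after glutamate addition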
D1 PAM confirm = confirmation of human D1 dopamine receptor allosteric modulators; shares compounds with D1 mod; HEK293 D1 CRE-luciferase, dopamine EC30 potentiation; stronger effect = higher value; luminescence at 10 µM; hit rate 88% among 2,200;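 active = luminescence in either of two replicates above the same-plate mean plus 3 SD of the low-dose dopamine control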
D1 ag no DA = activates D1 CRE-luciferase signal without dopamine present; AID 646; hit rate 0.8% among 1,900; luminescence at 10 µM; shares compounds with D1 mod; HEK293 D1 CRE-luciferase, luminescence, no dopamine; stronger effect = higher value; in the data active = luminescence above about 3900
Isoprot counter = isoproterenol response counter-screen activity for D1 modulators | AID 647 | hit rate 63% among 2,200 | shares compounds with D1 mod | HEK293 D1 CRE-luciferase, isoproterenol EC30 counter-screen | calls only at 10 µM;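 active = luminescence in either replicate above plate mean of wells with a partly effective reference agonist dose plus 3 SD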;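 also: isoproterenol raises cAMP through native beta-adrenoceptor Gs so signal bypasses D1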
Starred values were filed as active, the others as inactive; i = inactive; nt = no result given; + = active, no number. Only some compounds are listed: those with a hit (about 7.4% of all), similar ones and a draw of the others. Rule as the data show it, unless noted: active = inhibition above about 20% (passing the limit was not always enough); inactive = the rest.

SMILES	M1 antag	FXIa mix inh	FXIIa inh mix	DAT uptake mod	D1 mod	M1 ag	M1 antag conf	mGluR4 antag	others
Cc1cc(OC(=O)CCCNC(=O)OC(C)(C)C)c2c3c(c(=O)oc2c1)CCC3	nt	nt	nt	-0.91	nt	nt	nt	nt
CCCCn1c(O)c(C(C)=Nc2c(C)n(C)n(-c3ccccc3)c2=O)c(=O)[nH]c1=O	-8.4*	10	26	0.48	-0.011	1.4	326*	247
O=c1[nH]c(=O)n(-c2cccc3ccccc23)c(O)c1C=NCCCn1ccnc1	-0.21	5	-2	0.26	nt	0.059	nt	nt
CCCCn1c(O)c(C(CC)=NCCc2ccccc2)c(=O)[nH]c1=O	0.11	-2	-13	2.7	6.3*	1.6	nt	nt	D1 PAM confirm=8912*;D1 ag no DA=1568;Isoprot counter=+
CCC(C)NC(=O)c1c(N)n(CCCOC)c2nc3ccccc3nc12 (stereo not drawn)	0.14	-6	1	2.3	5.1*	-0.95	nt	nt	D1 PAM confirm=9844*;D1 ag no DA=1520;Isoprot counter=+
COCCCn1c(N)c(C(=O)OC(C)COC)c2nc3ccccc3nc21 (stereo not drawn)	0.25	-9	2	0.92	5.6*	0.64	nt	nt	D1 PAM confirm=8820*;D1 ag no DA=1816;Isoprot counter=i
CCCCOCCCn1c(N)c(C(=O)OC(C)COC)c2nc3ccccc3nc21 (stereo not drawn)	-0.8	nt	nt	-0.39	6.7*	3.8	nt	nt	D1 PAM confirm=11516*;D1 ag no DA=1488;Isoprot counter=+
C[N+]1(C)[C@@H]2CC[C@H]1CC(OC(=O)C(CO)c1ccccc1)C2 (stereo partly drawn)	-17*	-4	-14	nt	0.66	-0.0048	12*	200
CCN(CC)CCCN=Cc1c(O)n(-c2ccccc2F)c(=O)[nH]c1=O	-2.3*	0	-2	-0.4	0.86	-0.61	635	207
CCCCn1c(O)c(C=Nc2c(C)n(C)n(-c3ccccc3)c2=O)c(=O)[nH]c1=O	-2.5*	3	2	-0.73	-0.0038	-0.34	511	209
COC(=O)c1ccc(CN2CCN(Cc3ccccc3)CC2)cc1	-3.1*	-2	7	0.8	0.55	0.48	428*	234
CCOC(=O)C(NC(C)=O)C(OC(C)=O)c1cccc(N(CCCl)CCCl)c1 (stereo not drawn)	nt	nt	nt	0.26	nt	nt	nt	nt
CS(=O)(=O)N1CCCC(C(=O)N2CCC3(CC2)OCCO3)C1 (stereo not drawn)	0.94	2	5	-0.11	-0.024	0.013	nt	nt
O=C1NC(=S)NC(=O)C12C(c1ccc(F)cc1)NC(=S)NC2c1ccc(F)cc1 (stereo not drawn)	nt	nt	nt	-0.69	nt	nt	nt	nt
COc1cccc(-c2cc(C(F)(F)F)n3nc(C(=O)N4CCC5(CC4)OCCO5)cc3n2)c1	-0.73	7	8	0.97	2.4*	1.1	nt	nt	D1 PAM confirm=9588*;Isoprot counter=i
CC1CCC(NCCc2ccc3c(c2)OCO3)CC1 (stereo not drawn)	-5.2*	1	5	0.73	0.32	-0.19	199*	245
COc1ccc(-n2c(O)c(C(C)=NC3CC3)c(=O)[nH]c2=O)cc1	-0.61	1	-14	-0.43	1.3	-0.012	nt	nt
CCCCn1c(O)c(C(C)=NCc2ccc(F)cc2)c(=O)[nH]c1=O	0.54	-1	-3	0.013	4*	-0.5	nt	nt	D1 PAM confirm=10964*;D1 ag no DA=1708;Isoprot counter=i
Cc1oc(-c2ccccc2F)nc1CS(=O)CC(=O)N1CCC2(CC1)OCCO2 (stereo not drawn)	-0.28	2	18	0.53	-0.3	0.73	nt	nt
COC(=O)[C@]12OC[C@]34C([C@@H](O)[C@@H]1O)[C@]1(C)CC(=O)C(O)=C(C)[C@@H]1C[C@H]3OC(=O)[C@H](O)[C@@H]24 (stereo partly drawn)	nt	nt	nt	-0.18	nt	nt	nt	nt
CCOC(=O)C1CCN(C(C)C(=O)c2c(C)[nH]c3cc(C)ccc23)CC1 (stereo not drawn)	-4.3*	6	3	-0.24	-0.39	1.4	445*	251
CN(CC1COc2ccccc2O1)c1nc(-c2cccnc2)nc2ccccc12 (stereo not drawn)	-3.9*	15	4	0.25	1.1	1.7	573	228
C=CCn1c(O)c(C(C)=NCc2cc(OC)cc(OC)c2)c(=O)[nH]c1=O	-1	4	-1	0.05	3.2*	-0.025	nt	nt	D1 PAM confirm=9872*;D1 ag no DA=1756;Isoprot counter=+
CCC(C)OC(=O)c1c(N)n(Cc2cccs2)c2nc3ccccc3nc12 (stereo not drawn)	nt	nt	nt	0.026	nt	nt	nt	nt
Cc1cccc(C2=NCC(=O)N(CC(=O)NCc3ccco3)c3sc4c(c32)CCCC4)c1	0.088	0	0	3.3	-2.4	0.098	nt	nt
SMILES	M1 antag	FXIa mix inh	FXIIa inh mix	DAT uptake mod	D1 mod	M1 ag	M1 antag conf	mGluR4 antag	others
O=C(c1cnn2c(C(F)(F)F)cc(-c3ccccc3)nc12)N1CCC2(CC1)OCCO2	nt	nt	nt	-1	nt	nt	nt	nt
CCCCCCOc1ccc(CN2CCN(C)CC2)cc1	-3.3*	6	-18	-0.36	-3.5*	-0.39	502*	222
Cc1ccc(-c2nc3ccccc3c(=O)n2-c2ncccc2C)cc1	nt	nt	nt	0.32	nt	nt	nt	nt
COC(=O)[C@@H]1C[C@H]1[C@@H](NP(=O)(c1ccccc1)c1ccccc1)c1ccccc1	nt	nt	nt	-0.96	nt	nt	nt	nt
CCN1CCN(Cc2ccc(C)cc2)CC1	-0.069	7	3	-0.67	-0.19	-0.33	nt	nt
O=C1C2CCN(CC2)[C@@H]1Cc1ccc2ccccc2c1O	-4.6*	nt	nt	0.093	-1	-0.62	92*	243
CC1CN=C(Nc2ccc(N(C)C)cc2)S1 (stereo not drawn)	-2.1*	nt	nt	-0.063	-3.6	-1.6	606	240
CN1C2CCC1CC(OC(=O)c1ccc(Cl)cc1)C2 (stereo not drawn)	-19*	2	5	0.069	0.091	0.013	61*	230
FC(F)(F)/C(=N\P(=S)(N1CCOCC1)N1CCOCC1)N1CCOCC1	0.7	9	11	-0.009	-0.59	-0.69	nt	nt
CCCCOP(=O)(CN1CCOCC1)OCCCC	nt	nt	nt	0.55	nt	nt	nt	nt
CCOC(=O)C1(c2ccccc2)CCN(Cc2cccc(C(=O)O)c2)CC1	-3.8*	1	-25	0.86	0.023	0.23	630	198
CCCCCCn1c(=O)c(C(=O)Nc2c(C)n(C)n(-c3ccccc3)c2=O)c(O)c2ccccc21	-8*	-3	-16	nt	-1.5	1.5	167*	234
C=CCn1c(O)c(C(C)=NCCCN2CCOCC2)c(=O)[nH]c1=O	nt	nt	nt	-0.65	nt	nt	nt	nt
CCCCCCN=C(C)c1c(O)n(CCCC)c(=O)[nH]c1=O	0.73	-2	1	0.42	4	0.36	nt	nt
CC(=O)Nc1ccc(OC(=O)c2ccccc2N)cc1	1	-2	4	0.51	-0.35	0.61	nt	nt
CCN(CC)CCCN=Cc1c(O)n(-c2cccc(C)c2C)c(=O)[nH]c1=O	-0.54	5	0	0.061	-0.87	0.61	nt	nt
